{
  "source": "PubChem BioAssay AID651644",
  "about": "(National Center for Advancing Translational Sciences (NCATS), 2012)",
  "note": "In all, about 360,000 compounds went through this assay and about 750 (0.21%) were called active. Not shown: some 2% with an inconclusive outcome. What follows is part of a selection rich in actives, with near analogues and random picks from the rest. A number with no mark means an inactive call. Calls come from the whole dose curve; as a rule, active = well fitted falling curve with a large enough effect; inconclusive = small, poorly fitted or top-dose-only effect; inactive = no such curve, though single readings can be large or run the other way. % is set by controls: 0 for no effect and ±100 for the full control effect.",
  "data": [
    {"test": "qHTS Assay for Inhibitors of the HIV-1 protein Vpr; note: nearly all actives have a fitted effect of over 50% in size", "conditions": "S. pombe RE007 Vpr strain, BacTiter-Glo ATP luminescence, 24 h; series mostly up to 92.2 µM; activity change, negative = less growth: at the top concentration", "text": "Human immunodeficiency virus type 1 (HIV-1), the causative agent of AIDS, contains a protein called viral protein R (Vpr) that plays an important role in the viral life cycle and the pathogenesis of HIV-1.\nThese Vpr specific activities include cytoplasmic-nuclear shuttling, induction of cell cycle G2 arrest and cell killing. The cytoplasmic-nuclear shuttling is believed to participate in nuclear transport of the proviral integration complex (PIC). The cell cycle G2 arrest induced by Vpr is thought to suppress human immune functions by preventing T cell clonal expansion and to provide an optimized cellular environment for maximal levels of viral replication. In addition, Vpr induces apoptosis, which may contribute to the depletion of CD4 T cells in HIV-infected patients. Since the Vpr-specific activities have been linked to such clinical manifestation of AIDS as activation of viral replication, suppression of host immune responses and depletion of CD4+ T-lymphocytes, identification of new molecular probes that can inhibit the Vpr activities could potentially provide a new approach to reduce Vpr-mediated detrimental effects in HIV-infected patients, and thus prolong patient's lives. Currently, there are no anti-Vpr drugs.\nA fission yeast (Schizosaccharomyces pombe) model system for the Vpr studies has been developed which measures HIV-1 Vpr-induced cell death. This assay will be used for to screen the NIH Molecular Libraries Small Molecule Repository (MLSMR) identify small molecule HIV-1 Vpr inhibitors.\nNIH Chemical Genomics Center [NCGC]\nNIH Molecular Libraries Probe Centers Network [MLPCN]\nAssay Submitter (PI): Richard Zhao, University of Maryland\nThe fission yeast RE007 strain was used, which carries a single integrated copy of HIV-1 vpr gene in the yeast chromosome. The starting culture was frozen stock 100ul of yeast RE007 in 150ml of *PMG+AL medium, Incubation in 30 degree plus 99% humidity for 18 hours. Next day dispensed 2.5ul of PMG+AL medium in each well to 1536 well white solid plate, then 23nL compound were delivered to each well using a pin tool. Check OD for overnight culture and add cell density at 0.01 for each well, incubation in 30 degree plus 99% humidity for 24 hours. After add 5 ul of *BacTiter/Glo detect reagent to each well at room temperature for 5 minutes then to red out results with Viewlux CCD camera.", "values": [
      {"smiles": "CCc1noc(C)c1C(=O)OCC(=O)c1ccc(NC(=O)CC(C)C)cc1", "activity change, negative = less growth": "-10.5%"},
      {"smiles": "CC(=O)c1cccc(-n2nnnc2SCC(=O)NNC(=O)C2CCCCC2)c1", "activity change, negative = less growth": "7.04%"},
      {"smiles": "Cc1ccc(Cl)c(NC(=O)CN(C)CC(=O)Nc2ccc(F)c(F)c2F)c1Cl", "activity change, negative = less growth": "-12.7%"},
      {"smiles": "CN(C)CC1Oc2ccccc2OC1(O)c1ccccc1", "note": "(centres undefined)", "Potency": "10 µM (active)"},
      {"smiles": "CC(=O)Nc1ccc(/C=N/Nc2ccc(C(=O)c3c(C)cc4ccccn34)cc2[N+](=O)[O-])cc1", "activity change, negative = less growth": "5.89%"},
      {"smiles": "Cc1ccc(S(=O)(=O)N(CC(=O)Nc2cccnc2)c2ccc(Br)cc2)cc1", "activity change, negative = less growth": "-3.78%"},
      {"smiles": "Cc1ccc2nc(SC(C)C(=O)NCc3ccco3)[nH]c2c1", "note": "(centres undefined)", "activity change, negative = less growth": "3.44%"},
      {"smiles": "Cc1c(C(=O)NCCN(C)C)oc2ccc(S(=O)(=O)N3CCCC3)cc12", "activity change, negative = less growth": "-6.44%"},
      {"smiles": "CC(C)CN(C(=O)CN1CCN(S(=O)(=O)c2ccccc2)CC1)c1c(N)n(CC(C)C)c(=O)[nH]c1=O", "activity change, negative = less growth": "-0.551%"},
      {"smiles": "COc1ccc(-c2csc3nc(-c4ccccc4F)oc(=O)c23)cc1OC", "activity change, negative = less growth": "26.5%"},
      {"smiles": "Cn1cnnc1SCC(=O)NNC(=O)COc1ccc(Br)cc1", "activity change, negative = less growth": "7.44%"},
      {"smiles": "CCOc1ccc(CCNC(=O)COC(=O)c2ccc(F)c(S(=O)(=O)N3CCOCC3)c2)cc1OCC", "activity change, negative = less growth": "15.6%"},
      {"smiles": "COc1ccc(-c2ccc3c(c2)[C@@H]2C[C@H](N(C)S(=O)(=O)c4ccccc4)[C@H]([C@H](C)O)C(=O)N2CC3)cc1", "activity change, negative = less growth": "0.603%"},
      {"smiles": "O=C(CC1C(=O)NCCN1Cc1ccc(-c2ccccc2)cc1)NCc1ccncc1", "note": "(centres undefined)", "activity change, negative = less growth": "-9.23%"},
      {"smiles": "O=C(/C=C/c1ccc(Cl)cc1)Nc1ccc(Br)cn1", "activity change, negative = less growth": "-16.9%"},
      {"smiles": "O=P(c1ccc2c(c1)OCCO2)(N1CCOCC1)N1CCOCC1", "activity change, negative = less growth": "-6%"},
      {"smiles": "O=c1[nH][nH]c2c1[C@H](c1ccc(Cl)cc1)O[C@H](CCc1ccccc1)C2", "activity change, negative = less growth": "-16.7%"},
      {"smiles": "COc1cc(/C=N\\NC(=O)c2nonc2N)c(OC)cc1Br", "activity change, negative = less growth": "3.53%"},
      {"smiles": "O=C1C(Cl)=C(Oc2ccccc2)C(=O)c2ccccc21", "Potency": "3.16 µM (active)"},
      {"smiles": "COc1cccc(CN2CCNC(=O)C2CC(=O)N(C)CCc2ccccn2)c1", "note": "(centres undefined)", "activity change, negative = less growth": "-1.12%"},
      {"smiles": "O=C(CN(CC1CCCO1)C(=O)CNS(=O)(=O)c1ccccc1)NCc1ccccc1", "note": "(centres undefined)", "activity change, negative = less growth": "10.6%"},
      {"smiles": "CCOC(=O)c1ccc(N2C(=O)CC(N(C)Cc3ccccc3)C2=O)cc1", "note": "(centres undefined)", "Potency": "12.6 µM (active)"},
      {"smiles": "O=C(C(=O)N1CCN(c2ccccc2)CC1)c1ccc2c(c1)OCO2", "activity change, negative = less growth": "-7.63%"},
      {"smiles": "CCC(c1nnc(SCC(=O)NNC(=O)c2ccccc2)n1Cc1ccccc1)N(C)C", "note": "(centres undefined)", "activity change, negative = less growth": "4.7%"},
      {"smiles": "Cc1noc(C)c1S(=O)(=O)N(C)C[C@H]1Oc2ccc(NC(=O)C3CC3)cc2C(=O)N([C@H](C)CO)C[C@@H]1C", "activity change, negative = less growth": "12.5%"},
      {"smiles": "Cc1cccc(C(=O)NCc2nnc(SC(C)C(=O)Nc3nnc(C)s3)n2C)c1", "note": "(centres undefined)", "activity change, negative = less growth": "31.2%"},
      {"smiles": "O=C(NCc1nnnn1-c1ccc(Cl)cc1)c1ccc([N+](=O)[O-])o1", "activity change, negative = less growth": "5.28%"},
      {"smiles": "CCOc1ccc(NCCC(=O)c2ccc3c(c2)OCO3)cc1", "Potency": "31.6 µM (active)"},
      {"smiles": "CC1(C(=O)NS(=O)(=O)c2ccc3ccccc3c2)CCN1C(=O)C1(c2ccc(Cl)cc2)CCC1", "note": "(centres undefined)", "activity change, negative = less growth": "11.9%"},
      {"smiles": "CCN(CC)S(=O)(=O)c1ccc(Cl)c(C(=O)NCCN2CCOCC2)c1", "activity change, negative = less growth": "-8.37%"},
      {"smiles": "C[C@H](NC(=O)c1ccccc1Cl)C(=O)OCC(=O)N1CCN(c2ccccc2)CC1", "activity change, negative = less growth": "-11.8%"},
      {"smiles": "O=C(COc1ccccc1Cl)Nc1ccccc1C(=O)NC1CC1", "activity change, negative = less growth": "6.03%"},
      {"smiles": "CC(Oc1ccc(F)cc1)C(=O)Nc1cc(S(=O)(=O)N2CCOCC2)ccc1N1CCN(C)CC1", "note": "(centres undefined)", "activity change, negative = less growth": "12.3%"},
      {"smiles": "CCCCCCCCCCCCn1ccc(=N)cc1", "Potency": "11.2 µM (active)"},
      {"smiles": "COc1ccc(C(=O)NC2CC2)cc1OC1CCN(Cc2ccc(SC)cc2)CC1", "activity change, negative = less growth": "5.43%"},
      {"smiles": "Cc1ccc(CN(Cc2cccnc2)C(=S)Nc2cc(Cl)ccc2C)cc1", "activity change, negative = less growth": "-11%"},
      {"smiles": "CC1CCCN(CCCNC(=O)CN2C(=O)COc3ccc(S(=O)(=O)N4CCOCC4)cc32)C1", "note": "(centres undefined)", "activity change, negative = less growth": "-1.37%"},
      {"smiles": "O=C(CN1CCN(c2ncccn2)CC1)Nc1ccccc1C(F)(F)F", "activity change, negative = less growth": "3.69%"},
      {"smiles": "CN(C)c1cccc(NC(=O)c2ccc(-c3ccc(F)c(F)c3)c3ccoc23)c1", "activity change, negative = less growth": "5.61% [at 18.4 µM]"},
      {"smiles": "O=C(Nc1cccc2ccccc12)c1onc2c1CCCC2", "Potency": "14.1 µM (active)"},
      {"smiles": "COc1ccc(C(=O)Nc2ccccc2C(=O)N/N=C/c2ccc(O)c(OC)c2)cc1", "Potency": "7.94 µM (active)"},
      {"smiles": "CCOc1ccc(C(C(=O)NCCOC)N(CCOC)C(=O)CCC(=O)Nc2ccccn2)cc1", "note": "(centres undefined)", "activity change, negative = less growth": "-3.53%"},
      {"smiles": "Cc1ccc(C)c(OCCC(=O)OCC(=O)N2CCN(c3ccccc3)CC2)c1", "activity change, negative = less growth": "-7.5%"},
      {"smiles": "Nc1nonc1-n1nnc(C(=O)N/N=C/c2ccc(Cl)cc2)c1-c1ccc2c(c1)OCO2", "activity change, negative = less growth": "6.44%"},
      {"smiles": "COc1ccc(N2C(=O)C(CC(=O)Nc3ccccc3)N(Cc3ccc(OC)c(OC)c3)C2=O)cc1", "note": "(centres undefined)", "activity change, negative = less growth": "6.5%"},
      {"smiles": "CC1(C)C(c2cccs2)=[N+]([O-])C2(CCCCC2=O)N1O", "note": "(centres undefined)", "activity change, negative = less growth": "2.59%"},
      {"smiles": "NC(=O)COC(=O)c1sc2cc(F)ccc2c1Cl", "Potency": "25.1 µM (active)"},
      {"smiles": "CN(C)CCOC(=O)C(c1ccccc1)C1(O)CCCC1", "note": "(centres undefined)", "activity change, negative = less growth": "0%"},
      {"smiles": "O=[N+]([O-])c1ncc(Br)cc1Nc1ccccc1", "activity change, negative = less growth": "-26.1%"}
    ]}
  ]
}
